Myeloid diff MLP: promotes myeloid progenitor differentiation; 360,000 compounds, 1% hits; calls only at 10 µM; AID 624256; ER-HoxA9 myeloid progenitors, lysozyme-GFP differentiation, flow cytometry;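 active means normalized GFP-positive differentiation at or above the plate's own cutoff, the solvent-only control mean plus 3 SD; inconclusive means no clear call, values can overlap the other calls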;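 further: cells exposed to compound for four days before flow analysis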
AGP1 TOR yeast: alters AGP1-GFP fluorescence in TOR pathway yeast screen; S. cerevisiae AGP1-GFP multiplex flow cytometry, 3 h; GFP as percent of DMSO wells; GFP response vs DMSO, % at 10 µM; 320,000 compounds, 0.02% hits; AID 2066;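 active means GFP response relative to DMSO above a set limit, near screen average plus 3 SD, cut at about 150% in these data; inconclusive means fewer than 70 cells counted for the yeast strain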;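 further: median GFP channel fluorescence of the gated AGP1 strain per well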
LAP4 TOR yeast: modulators of TOR pathway LAP4-GFP in S. cerevisiae. S. cerevisiae LAP4-GFP multiplex, flow cytometry GFP, 3 h; median GFP as percent of DMSO wells. GFP response vs DMSO, % at 10 µM. 320,000 compounds, 0.34% hits. AID 2023;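 active means GFP response vs DMSO above a set limit, about the screen mean plus 3 SD, cut at about 150% in these data; inconclusive means under 70 cell events counted for the yeast strain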
MEP2-GFP yeast: modulators of TOR pathway MEP2-GFP in S. cerevisiae; S. cerevisiae MEP2-GFP strain, flow cytometry GFP, 3 h; 100% = DMSO control level; 330,000 compounds, 0.51% hits; GFP response vs DMSO, % at 10 µM; AID 2016;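 active means GFP response versus DMSO above a set limit, roughly screen mean plus 3 SD, cut at about 180% in these data; inconclusive means fewer than 70 cells counted for a yeast strain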;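 further: median GFP fluorescence of the barcode-gated MEP2-GFP cells per well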
CIT2 TOR yeast: alters CIT2-GFP fluorescence in TOR pathway yeast screen; S. cerevisiae CIT2-GFP strain, flow cytometry, 3 h; 100 means same as DMSO wells; GFP response vs DMSO, % at 10 µM; 320,000 compounds, 0.065% hits; AID 2029;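 active means GFP response relative to DMSO above a set limit, near the screen mean plus 3 SD, cut at about 150% in these data; inconclusive means Fewer than 70 cells measured for a yeast strain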;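 further: ratio of well median GFP fluorescence to mean of DMSO wells on the plate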
RPL19A-GFP yeast: alters RPL19A-GFP fluorescence in TOR pathway yeast screen | S. cerevisiae RPL19A-GFP strain, flow cytometry, 3 h; stronger effect = lower value | percent response vs DMSO, % at 10 µM | 330,000 compounds, 0.3% hits | AID 2025;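 active means percent response vs DMSO below 50%; inconclusive means fewer than 70 events counted for the yeast strain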;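 further: median channel GFP fluorescence of the barcoded RPL19A-GFP strain; ratio of sample median GFP to plate DMSO average so 100% = DMSO; lower means less RPL19A-GFP as with rapamycin TOR inhibition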
An asterisk follows results filed as active; i = inactive; ? = inconclusive; · = no result shown; + = active, no number; [ ] = another dose, or the depositor's remark. Most compounds without a hit are left out; they make up all but 1.8% or so of the library.

SMILES	Myeloid diff MLP	AGP1 TOR yeast	LAP4 TOR yeast	MEP2-GFP yeast	CIT2 TOR yeast	RPL19A-GFP yeast
COc1ccc(NS(=O)(=O)c2cc(N/C(=N\S(=O)(=O)c3ccccc3)c3ccc(F)cc3)ccc2Cl)cc1	+	103	110	116	105	107
CCC(=O)Nc1cc(-c2nn(C)c(=O)c3ccccc23)ccc1OC	i	104	99	102	105	·
COc1cc(/C=C/C(=O)c2c(O)ccc3c(C)cc(=O)oc23)ccc1O	i	88	160*	91	61	89
CCOC(=O)Cc1cc(=O)n2[nH]cc(-c3ccc(Cl)cc3)c2n1	i	105	103	99	105	96
N=c1c(C(=O)NCC2CCCO2)cc2c(=O)n3ccccc3nc2n1Cc1ccccc1 (configuration not stated)	?	?	58	212*[may fluoresce red and violet]	?	?
Cc1ccsc1C(=O)N1CCC1(C)C(=O)NS(=O)(=O)c1ccc(C#N)cc1 (configuration not stated)	i	·	·	·	·	·
COc1ccc(/C=C(/NC(=O)c2ccco2)C(=O)NCCc2ccccc2)cc1	i	106	96	96	100	108
Cc1cc(-c2ccc(Cl)cc2)c(C#N)c(N)n1	i	103	101	104	102	101
c1ccc(-c2cnn3c(-c4ccccc4)c(-c4ccccc4)nc3n2)cc1	+	·	·	·	·	·
COc1ccc(S(=O)(=O)Nc2ccccc2)cc1	i	?	89	208*[may fluoresce violet]	?	27*[may fluoresce violet]
COc1cccc(Nc2ncccc2C(=O)NCc2ccccc2)c1	+	·	·	·	·	·
O=C(Cc1ccccc1[N+](=O)[O-])OCC(=O)N1CCN(c2ccccc2)CC1	i	102	103	88	110	104
CCCCc1ccc(/C=C2\C(=O)c3ccccc3C(O)=C2C(=O)OCC)cc1	·	81	163*	115	91	99
CCN(CC)CCn1c(=O)n(-c2ccc(Cl)cc2)c(=O)c2c3c(sc21)CN(C)CC3	+	102	103	99	98	96
CCOC(=O)C1=C(C)N=c2s/c(=C/c3ccc(OCC(=O)O)cc3)c(=O)n2C1c1ccc(F)cc1 (configuration not stated)	+	91	84	98	99	103
C#Cc1cccc(NC(=O)C2CCN(C(C)=O)CC2)c1	i	111	104	102	100	102
Cc1ccc(-c2nc(NC(=O)CSc3nnc4scc(-c5ccccc5)n34)ns2)cc1	+	92	96	102	88	100
CCN1CCN(CCCNC(=O)C(=O)c2c(C)[nH]c3ccccc23)CC1	i	106	108	95	95	90
CN(C)CCCNS(=O)(=O)c1cc(Cl)ccc1Cl	i	96	101	108	96	99
COc1ccc(CN2C(=O)C(C)=C(C)C2OC)cc1 (configuration not stated)	i	97	97	103	93	101
NC(=O)C1(N2CCCCC2)CCN(C(=O)c2cccs2)CC1	+	102	102	106	104	98
COc1ccc(S(=O)(=O)N(C)CC(=O)NCc2ccco2)cc1Cl	+	109	98	94	106	110
Cc1cc(/C=N/n2cnnc2)c(C)n1-c1ccc(Cl)cc1	i	101	101	104	97	101
O=C(Nc1cc(C(F)(F)F)ccc1N1CCOCC1)C1CCCO1 (configuration not stated)	i	95	98	92	92	93
Nc1c(C(=O)NCc2ccccc2)c2nc3ccccc3nc2n1-c1ccc2c(c1)OCO2	+	103	105	110	105	98
SMILES	Myeloid diff MLP	AGP1 TOR yeast	LAP4 TOR yeast	MEP2-GFP yeast	CIT2 TOR yeast	RPL19A-GFP yeast
CCOC(=O)C1CCN(S(=O)(=O)c2cccc(-c3cn4cc(C)ccc4n3)c2)CC1	i	?	98	373*[may fluoresce violet]	?	46*[may fluoresce violet]
COCCCNC(=O)CC1C[C@H](C(=O)N2CCCCC2)[C@@]2(C)c3[nH]c4ccc(OC)cc4c3CCN2C1=O (some centres not stated)	i	·	·	·	·	·
O=C(O)C1CCCN1S(=O)(=O)c1ccccc1 (configuration not stated)	+	98	95	97	98	100
CSc1ccc(S(=O)(=O)Nc2ccc3c(c2)OCCO3)cc1	+	102	103	101	98	97
Cc1ccc2c(c1)-c1c(cnn1CC(=O)O)CO2	i	96	98	100	98	104
COc1ccc(CCNC(=O)c2cc(C3CC3)nc3c2cnn3C(C)C)cc1OC	+	97	98	100	96	98
CCOC(=O)N1CCN(C(=O)COc2ccc(S(=O)(=O)NCc3ccccc3)cc2)CC1	+	102	108	104	98	98
CC(Oc1ccc2c3c(c(=O)oc2c1)CCCC3)C(=O)NCc1ccccn1 (configuration not stated)	i	98	99	107	103	102
CCCCN(CC)CCNC(=O)c1cc2c(-c3ccccc3F)nn(C)c2s1	i	18	71	674*[may fluoresce violet]	?	37*[may fluoresce violet]
O=C(COC(=O)CNC(=O)c1cccc([N+](=O)[O-])c1)NCc1ccco1	+	100	96	90	90	91
Oc1ccc(Br)cc1CNn1cnnc1	i	102	103	105	107	96
COC(=O)c1ccc(C(=O)NC(=S)Nc2ccc3nc(SC)sc3c2)cc1	i	85	113	346*	116	94
c1cc2c(cc1C1CCCCC1)c1c3n2CCCNC3CCC1 (configuration not stated)	?	70	188*	130	72	74
Nc1cccc2c1C(=O)N(C(=O)c1ccco1)C2=O	i	101	112	109	110	94
CNC(=O)N(O)C1N(/N=C/c2c(F)cccc2Cl)C(=S)SC1(C)C (configuration not stated)	i	15	72	244*[may fluoresce violet]	?	56
COc1cc(/C=N/n2cnnc2)ccc1OCCOc1ccccc1	i	29	90	262*[may fluoresce violet]	?	·
FC(F)(F)c1ccc(C2[C@H]3CN(Cc4cccnc4)[C@H](c4ccccc4)C34CC2(c2cccnc2)C4)cc1 (some centres not stated)	i	83	91	102	76	100
COc1ccc(NC(=O)C2c3ccccc3OCC(=O)N2CCc2ccccc2)cc1 (configuration not stated)	i	·	·	·	·	·
CCn1cc(C(=O)NC(C)C2CC3CCC2C3)cn1 (configuration not stated)	i	105	103	109	108	107
O=S(=O)(NCc1ccccc1)c1ccc(Cl)cc1	i	104	97	105	103	99

Compound activity as filed in PubChem.
